Bioassay records from PubChem BioAssay.
BCLXL inh = inhibitors of human Bcl-xL; inhibition, % at 10.9 µM; GST-Bcl-xL / FITC-Bim BH3 peptide fluorescence polarization; 320,000 tested, 0.7% active;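 active = inhibition above the mean of all tested compounds plus 3 SD, cutoff set per campaign, cut at about 30% in these data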;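 also: 0% = DMSO wells and 100% = unlabeled Bim-BH3 peptide competitor; inhibitors lower millipolarization by displacing the labeled peptide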
Target sequence (Q07817 whole entry, looked up): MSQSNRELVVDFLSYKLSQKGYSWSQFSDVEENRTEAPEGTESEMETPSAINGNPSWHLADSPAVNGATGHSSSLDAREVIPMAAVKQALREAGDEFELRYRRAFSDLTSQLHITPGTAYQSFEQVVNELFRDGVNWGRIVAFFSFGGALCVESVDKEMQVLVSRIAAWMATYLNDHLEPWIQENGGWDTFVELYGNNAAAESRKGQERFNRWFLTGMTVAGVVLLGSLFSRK
E coli Lon inh = E. coli protease La inhibition. P0A9M0. purified E. coli Lon protease, fluorescence polarization. inhibition, % at 7.94 µM. 360,000 tested, 0.42% active. AID 602123; in the data active = inhibition above about 13%, passing the limit was not always enough;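 also: 0% = enzyme with probe and DMSO and 100% = no enzyme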
MCL1-BIM inh = disrupts human MCL1 binding to BIM-BH3 peptide | Q07820 | GST-MCL1 / FITC-Bim-BH3 fluorescence polarization | inhibition, % at 10.9 µM | 320,000 tested, 0.68% active;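 active = inhibition above the mean inhibition of all tested compounds plus 3 SD, set per campaign, cut at about 40% in these data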;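 also: 0% = DMSO wells and 100% = unlabeled Bim-BH3 peptide control; higher means more loss of mP so more displacement of Bim peptide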
GLD-1 RNA inh = GLD-1-TGE RNA interaction inhibition (C. elegans); 320,000 tested, 0.44% active; purified GLD-1 + fluorescein TGE RNA, fluorescence polarization; inhibition, % at 5.96 µM; Q17339;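 active = percent inhibition above a per-plate cutoff, the plate mean of test compounds plus 3 SD, cut at about 30% in these data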;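 also: 0% = DMSO wells with GLD-1 and probe and 100% = wells lacking GLD-1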
Target sequence (Q17339 whole entry, looked up): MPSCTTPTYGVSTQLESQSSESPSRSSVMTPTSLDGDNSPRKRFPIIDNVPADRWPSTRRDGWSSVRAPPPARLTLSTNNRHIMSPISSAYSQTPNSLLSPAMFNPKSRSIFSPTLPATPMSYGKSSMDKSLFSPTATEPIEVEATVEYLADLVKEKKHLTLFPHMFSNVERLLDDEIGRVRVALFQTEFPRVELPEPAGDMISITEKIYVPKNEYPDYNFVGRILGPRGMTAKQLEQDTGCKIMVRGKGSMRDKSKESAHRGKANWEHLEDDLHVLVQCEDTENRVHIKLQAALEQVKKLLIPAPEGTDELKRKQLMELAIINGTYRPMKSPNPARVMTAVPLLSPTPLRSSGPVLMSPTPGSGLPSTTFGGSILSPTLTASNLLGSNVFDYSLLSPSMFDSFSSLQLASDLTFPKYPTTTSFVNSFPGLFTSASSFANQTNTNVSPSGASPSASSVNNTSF
EBV gp42 inh = blocks Epstein-Barr virus glycoprotein 42 binding. Q1HVG2. Fluorescence polarization binding assay, mP read-out. inhibition, % (tested at 21.74 µM). 220,000 tested, 0.42% active; in the data active = inhibition above about 50%
MEX-5 binding = C. elegans MEX-5 TCR-2 RNA binding activity; activity score (negative = inhibition of binding), % at 10 µM; 300,000 tested, 0.38% active; Q9XUB2; AID 1832; MEX-5/FITC-TCR2 RNA binding, fluorescence polarization; stronger effect = lower value;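 active = inhibition past about -25% in most replicates, and total fluorescence under double the plate's negative control median, limit read from the data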;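 also: 0% = DMSO and -100% = 5 µM competing unlabeled TCR2 RNA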
BCLXL inh confirm = counter-screen for MCL1 inhibitors: confirmation of human Bcl-xL inhibitors. shares compounds with MCL1-BIM inh. GST-Bcl-xL / FITC-Bim BH3 peptide FP binding. inhibition, % at 10.9 µM. 1,700 tested, 54% active;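 active = inhibition above a cutoff equal to the mean inhibition of all tested compounds plus 3 SD, cut at about 30% in these data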;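 also: 0% = DMSO wells and 100% = unlabeled Bim BH3 control peptide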
MCL1 BIM confirm = confirmation of human MCL1 and BIM-BH3 interaction inhibitors; shares compounds with MCL1-BIM inh; GST-MCL1 / FITC-Bim-BH3 fluorescence polarization; inhibition, % at 10.9 µM; 1,700 tested, 61% active; AID 2168;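 active = inhibition above the average of all tested compounds plus 3 SD, cut at about 40% in these data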;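 also: 0% = DMSO wells and 100% = unlabeled Bim-BH3 control peptide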
GLD-1 TGE cf = confirmation of C. elegans GLD-1 TGE RNA binding inhibitors; inhibition, % at 5.96 µM; AID 2459; GLD-1/FL-TGE RNA fluorescence polarization, biochemical; shares compounds with GLD-1 RNA inh; 550 tested, 10% active;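 active = average inhibition across triplicates above the hit cutoff set in the primary screen, cut at about 32% in these data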;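 also: 0% = GLD-1 with RNA probe and DMSO and 100% = wells lacking GLD-1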
* marks the source's active call; other numbers are inactive results. Only some compounds are listed: those with a hit (about 1.5% of all), similar ones and a draw of the others.

What do the screens show for `COC(=O)c1cc2c(-c3ccccc3)cc3ccccn3c-2c1C(=O)OC`?
BCLXL inh: 36*; E coli Lon inh: 7; MCL1-BIM inh: 48*; GLD-1 RNA inh: 31*; EBV gp42 inh: 61*; MEX-5 binding: -2; GLD-1 TGE cf: 12

Results for COc1ccc2[nH]c(C)c(CCN(Cc3cccs3)C(=S)Nc3ccc(F)cc3)c2c1 ?
BCLXL inh: 73*; E coli Lon inh: 17; MCL1-BIM inh: 75*; GLD-1 RNA inh: 49*; EBV gp42 inh: 4; MEX-5 binding: -6; BCLXL inh confirm: 41*; MCL1 BIM confirm: 52*; GLD-1 TGE cf: -1

How did FC(F)(Cl)c1nnc2ccc(Cl)nn12 do in these assays?
BCLXL inh: 2; E coli Lon inh: 2; MCL1-BIM inh: 6; GLD-1 RNA inh: -4; EBV gp42 inh: 3; MEX-5 binding: 0

How did CSCC(=O)N1CCCC(N2CCN(c3ccc(F)cc3)CC2)C1 (stereo unspecified) do in these assays?
BCLXL inh: 5; E coli Lon inh: -6; MCL1-BIM inh: 8; GLD-1 RNA inh: 5; MEX-5 binding: 0

How did Cc1ccc([N+](=O)[O-])cc1N=Nc1c(C)[nH]n(C(N)=S)c1=O do in these assays?
BCLXL inh: 4; E coli Lon inh: 1; MCL1-BIM inh: 7; GLD-1 RNA inh: 0; MEX-5 binding: 2

What do the screens show for `COc1ccc(C(=O)Nc2cc(C(C)=O)c(C)oc2=O)cc1`?
BCLXL inh: 3; E coli Lon inh: -5; MCL1-BIM inh: -2; GLD-1 RNA inh: -8; EBV gp42 inh: 10; MEX-5 binding: -2

Results for CC1/C(=N/O)CC(c2ccco2)NC1c1ccco1 (stereo unspecified) ?
BCLXL inh: -1; E coli Lon inh: -6; MCL1-BIM inh: 0; GLD-1 RNA inh: -1; EBV gp42 inh: 5; MEX-5 binding: 0

Results for CCOc1ccc(NS(=O)(=O)c2ccc(-c3ccc(=O)[nH]n3)o2)cc1 ?
BCLXL inh: 3; E coli Lon inh: 6; MCL1-BIM inh: 12; GLD-1 RNA inh: 1; MEX-5 binding: -4

How did COc1ccc(NC(=O)c2ccc(-c3ccc(C(C)=O)cc3)o2)cn1 do in these assays?
BCLXL inh: 69*; E coli Lon inh: 1; MCL1-BIM inh: 60*; GLD-1 RNA inh: 57*; BCLXL inh confirm: 55*; MCL1 BIM confirm: 65*; GLD-1 TGE cf: 45*

How did C=C1c2cccc(O)c2C(O)=C2C(=O)[C@]3(O)C(O)=C(C(N)=O)C(=O)[C@@H](N(C)C)[C@@H]3[C@@H](O)[C@H]12 do in these assays?
BCLXL inh: 64*; E coli Lon inh: 10; MCL1-BIM inh: 108*; GLD-1 RNA inh: 36*; EBV gp42 inh: -13; MEX-5 binding: -32*; BCLXL inh confirm: 36*; MCL1 BIM confirm: 87*; GLD-1 TGE cf: -2

Results for Oc1ccc(/C=N/Nc2cc(N3CCCC3)nc(N3CCCC3)n2)cc1O ?
BCLXL inh: 18; E coli Lon inh: 0; MCL1-BIM inh: 48*; GLD-1 RNA inh: 12; EBV gp42 inh: -8; MEX-5 binding: -3; BCLXL inh confirm: 15; MCL1 BIM confirm: 14

Results for COC(=O)c1ccc(COC(=O)C(NC(=O)Cc2ccccc2)C(C)C)cc1 (stereo unspecified) ?
E coli Lon inh: 10

What do the screens show for `O=C(N/N=C/c1ccc(-c2cccc([N+](=O)[O-])c2)o1)c1ccccc1O`?
BCLXL inh: 11; E coli Lon inh: 5; MCL1-BIM inh: 9; GLD-1 RNA inh: 8; EBV gp42 inh: 5; MEX-5 binding: 3

How did O=C1Nc2ccc(F)cc2C12Nc1ccccc1-c1nnc(SCc3ccccc3F)nc1O2 (stereo unspecified) do in these assays?
BCLXL inh: -1; E coli Lon inh: 2; MCL1-BIM inh: 2; GLD-1 RNA inh: 5; EBV gp42 inh: 14; MEX-5 binding: -5

Results for CCCCC1=CC2=C(c3ccco3)C(=O)C(C)(OC(=O)c3ccc(OC)cc3)C(=O)C2=CN1c1ccccc1 (stereo unspecified) ?
BCLXL inh: 49*; E coli Lon inh: 10; MCL1-BIM inh: 50*; GLD-1 RNA inh: 44*; EBV gp42 inh: 3; MEX-5 binding: 1; BCLXL inh confirm: 2; MCL1 BIM confirm: -10

Results for NC(=S)n1[nH]c(-c2ccc([N+](=O)[O-])cc2)c(N=Nc2ccccc2[N+](=O)[O-])c1=O ?
E coli Lon inh: 3; EBV gp42 inh: 36

What do the screens show for `CN(Cc1nc2ccccc2c(=O)[nH]1)C(=O)c1ccc(NC(=O)CSc2nnnn2C)cc1`?
BCLXL inh: 1; E coli Lon inh: -4; MCL1-BIM inh: 44*; GLD-1 RNA inh: 5; BCLXL inh confirm: 1; MCL1 BIM confirm: 0

What do the screens show for `CC(/C=C/c1ccc(N(C)C)cc1)=N\N=C1\NC(=O)CC(C(=O)Nc2ccccc2)S1` (stereo unspecified)?
BCLXL inh: -9; E coli Lon inh: -54; MCL1-BIM inh: -18; GLD-1 RNA inh: 33*; EBV gp42 inh: -83; MEX-5 binding: 4; GLD-1 TGE cf: -83

Results for COc1ccc2oc(=N)c(C(=O)Nc3ccccc3Cl)cc2c1 ?
BCLXL inh: 8; E coli Lon inh: -7; MCL1-BIM inh: -1; GLD-1 RNA inh: 6; MEX-5 binding: 1

What do the screens show for `O=C1c2ccccc2C(c2nnnn2-c2ccc3c(c2)OCCO3)N1Cc1cccs1` (stereo unspecified)?
E coli Lon inh: -3

How did CC(=O)c1ccccc1OCC(=O)Nc1cccc(S(=O)(=O)N2CCCC2)c1 do in these assays?
BCLXL inh: 0; E coli Lon inh: 0; MCL1-BIM inh: 2; GLD-1 RNA inh: -3

Results for CNC(=S)N(Cc1ccc(Cl)cc1)Cc1cccs1 ?
BCLXL inh: 5; E coli Lon inh: 10; MCL1-BIM inh: 11; GLD-1 RNA inh: 5; EBV gp42 inh: -2; MEX-5 binding: 0

Results for Cc1ccc(-c2cc(-c3ccco3)c(C#N)c(=O)[nH]2)cc1 ?
BCLXL inh: 79*; E coli Lon inh: 21; MCL1-BIM inh: 96*; GLD-1 RNA inh: 50*; EBV gp42 inh: 48; MEX-5 binding: -40*; BCLXL inh confirm: 26; MCL1 BIM confirm: 53*; GLD-1 TGE cf: -14
